Assay outcomes from PubChem BioAssay.
Compounds with a hit are over-represented: about 2.2% of the library has one in this group of screens.
ADAM10 inh: inhibitors of human ADAM10; O14672; recombinant ADAM10, EDANS/DABCYL FRET peptide cleavage, 3 h; inhibition, % at 7 µM; actives 0.62% (n = 370,000);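 active = inhibition above a per-campaign cutoff equal to the mean of compounds falling between control-based bounds plus 3 SD, cut at about 20% in these data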
GC-B act: GC-B (human) receptor activation. P20594. HEK293-GC-B cells, CNP EC30, cGMP TR-FRET; 0% at EC30 CNP, 100% saturating CNP. activation, % at 10 µM. actives 0.11% (n = 370,000). AID 1920062;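 active = activation at 10 µM reaching about 35% in either raw or pattern-adjusted values, limit read from the data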
ADAM17 inh: inhibits human ADAM17; inhibition, % at 6.95 µM; actives 0.83% (n = 370,000); recombinant ADAM17, EDANS/DABCYL FRET peptide cleavage; P78536;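 active = inhibition above the mean of compounds lying between control limits plus 3 SD, set per campaign, cut at about 8.5% in these data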
Target sequence (P78536 215-824 limits assumed): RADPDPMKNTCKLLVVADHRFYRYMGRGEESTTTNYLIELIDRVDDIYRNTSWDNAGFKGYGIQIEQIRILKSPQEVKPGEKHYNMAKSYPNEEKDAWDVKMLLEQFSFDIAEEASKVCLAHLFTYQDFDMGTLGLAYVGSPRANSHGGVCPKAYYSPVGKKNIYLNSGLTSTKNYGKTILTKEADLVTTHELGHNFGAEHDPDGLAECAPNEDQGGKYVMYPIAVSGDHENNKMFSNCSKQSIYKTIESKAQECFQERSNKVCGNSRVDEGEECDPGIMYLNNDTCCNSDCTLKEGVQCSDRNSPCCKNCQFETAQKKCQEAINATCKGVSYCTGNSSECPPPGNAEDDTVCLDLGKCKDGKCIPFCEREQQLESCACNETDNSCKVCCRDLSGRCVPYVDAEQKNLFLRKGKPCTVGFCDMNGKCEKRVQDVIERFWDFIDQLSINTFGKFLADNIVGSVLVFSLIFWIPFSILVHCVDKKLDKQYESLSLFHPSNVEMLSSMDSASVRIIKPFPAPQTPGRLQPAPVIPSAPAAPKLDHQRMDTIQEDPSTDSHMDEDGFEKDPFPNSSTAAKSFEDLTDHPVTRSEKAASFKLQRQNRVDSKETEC
proKLK7 act: proKLK7 (human) activation, primary screen; activation, % at 7 µM; actives 0.9% (n = 370,000); purified proKLK7, EDANS-DABCYL substrate fluorescence; 100% is mature enzyme control, 0% vehicle; P49862;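 active = activation above the mean of all tested compounds plus 3 SD, computed per campaign excluding outliers beyond control limits, cut at about 13% in these data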
NPR1 activator: GC-A (human) enzyme activation; P16066; AID 1671463; actives 0.14% (n = 370,000); activation, % at 10 µM; HEK293 GC-A cells, cGMP TR-FRET, EC30 ANP; 0% at EC30 ANP, 100% saturating ANP; in the data active = activation above about 40%
ADAM10 ctr: counter-screen for ADAM17 exosite inhibitors: inhibitors of human ADAM10 | shares compounds with ADAM17 inh | recombinant ADAM10, EDANS/DABCYL FRET peptide cleavage, 3 h | inhibition, % at 6.95 µM | actives 47% (n = 2,900) | AID 743256;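 active = mean inhibition over the triplicate runs exceeds the activity threshold set in the earlier primary screen, cut at about 20% in these data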
ADAM17 confirm: human ADAM17 inhibition, confirmation; shares compounds with ADAM17 inh; recombinant ADAM17, EDANS/DABCYL QFRET peptide cleavage; inhibition, % at 6.95 µM; actives 65% (n = 2,900); AID 743257;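 active = mean inhibition across replicates above the hit cutoff set in the primary screen, cut at about 8.5% in these data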
Hits are given with their value; 0 = inactive; - = not tested or not shown.

SMILES | ADAM10 inh | GC-B act | ADAM17 inh | proKLK7 act | NPR1 activator | ADAM10 ctr | ADAM17 confirm
CCc1ccc(C(=O)/C=C2\Sc3ccccc3NC2=O)cc1 | 0 | 0 | 8.8 | 0 | 0 | 0 | 10.9
COc1cc(-c2nc(-c3ccccc3)c(-c3ccc(F)cc3)[nH]2)cc2c1OCO2 | 0 | 0 | 0 | 0 | 0 | - | -
Cc1cc(=O)[nH]c(SCC(=O)Nc2cccc(Cl)c2F)n1 | 0 | 0 | 0 | 0 | 0 | - | -
O=C(NCCn1cc(SCc2ccc(F)cc2)c2ccccc21)c1c(F)cccc1F | 0 | 0 | 9.3 | 0 | 0 | 41 | 21
COC(=O)[C@H](CC(C)C)N1Cc2nnn(Cc3ccc(C)cc3)c2-c2cc(F)ccc2S1(=O)=O | 0 | 0 | 10 | 0 | 0 | 0 | 14
CNc1ccccc1/C(O)=C(\C#N)C(=O)NCc1cccc2ccccc12 | 0 | 0 | 0 | 0 | 0 | - | -
COc1ccc(C)cc1NC(=O)CSc1nnc(CC(=O)Nc2ccccc2C)n1C | 0 | 0 | 8.7 | 0 | 0 | 0 | 0
CNS(=O)(=O)c1cccc(C(=O)OCC(=O)NC2CCCC2)c1 | 0 | 0 | 8.9 | 0 | 0 | 0 | 0
O=C(Nc1cccc(F)c1)N(Cc1ccc(Cl)cc1)CC(O)C(F)(F)F (stereo not given) | 0 | 0 | 9.9 | 0 | 0 | 36.0 | 19.6
COC(=O)[C@H](C(C)C)N1Cc2nnn(CC3CCCCC3)c2-c2cc(F)ccc2S1(=O)=O | 0 | 0 | 0 | 0 | 0 | - | -
CCc1cc(=O)oc2c3c(cc(OCC(=O)NCc4ccncc4)c12)OC(C)(C)CC3 | 0 | 0 | 0 | 0 | 0 | - | -
C=CC[C@H]1CC(C)=C[C@H](CC=C)N1C(=O)c1cc(COc2ccccc2SC)on1 | 0 | 0 | 9.4 | 0 | 0 | 29 | 14
O=c1[nH][nH]c(-c2ccccc2)c1C=Nc1ccc(C(F)(F)F)cc1 | 0 | 0 | 13 | 0 | 0 | 0 | 0
Cc1cc(NC(=O)COC(=O)c2cccc(S(=O)(=O)N3CCOCC3)c2)no1 | 0 | 0 | 0 | 0 | 0 | - | -
Cc1ccc(S(=O)(=O)N(C)CC(=O)O/N=C(\N)c2cccc(Br)c2)cc1 | 0 | 0 | 12.3 | 0 | 0 | 0 | 9.7
O=C(N=Nc1c(O)[nH]c2ccccc12)Nc1ccccc1 | 0 | 0 | 0 | 0 | 0 | - | -
Cc1ccccc1NC(=O)N(C)[C@H]1C[C@H]2c3[nH]c4c(-c5ccccc5)cccc4c3CCN2C[C@H]1[C@H](C)O | 0 | 0 | 0 | 0 | 0 | - | -
COc1ccc(Cc2nnc(N/N=C/c3ccc(O)cc3)[nH]c2=O)cc1OC | 0 | 0 | 9.3 | 0 | 0 | 0 | 0
C[C@H](CO)N1C[C@H](C)[C@@H](CN(C)C(=O)Nc2ccc(C(F)(F)F)cc2)Oc2ccc(NC(=O)Cc3ccccc3)cc2C1=O | 0 | 0 | 16 | 0 | 0 | 0 | 9.6
CC(C)CN1C(=O)C[C@]2(C(=O)N(C)c3ccc(NS(=O)(=O)C4CC4)cc32)C1c1ccccc1 (stereo not given in full) | 0 | 0 | 0 | 0 | 0 | - | -
Nc1nc(CSC(=S)N2CCN(c3ccccc3)CC2)nc(Nc2ccccc2)n1 | 0 | 0 | 9.2 | 0 | 0 | 24.4 | 15.6
CCN(CC)C(=O)CC[C@H]1CC[C@]2(CCCN(S(=O)(=O)c3ccccc3)C2)O1 | 0 | 0 | 0 | 0 | 0 | - | -
CN1CC=C(c2ccccc2)N(c2ccc(Cl)cc2)C1=O | 0 | 0 | 0 | 0 | 0 | - | -
N#Cc1cccc(Cn2ccc3ccc(-c4ccc5ccn(Cc6ccccc6)c5c4)cc32)c1 | 0 | 0 | 0 | 0 | 0 | - | -
Cc1cc(NS(=O)(=O)c2ccc(NC(=O)Cc3ccccc3)cc2)no1 | 0 | 0 | 0 | 0 | 0 | - | -
SMILES | ADAM10 inh | GC-B act | ADAM17 inh | proKLK7 act | NPR1 activator | ADAM10 ctr | ADAM17 confirm
CCOC(=O)[C@@H]1[C@H]2COc3ccc(Br)cc3[C@H]2N2C(=O)N(c3ccc(C)cc3)C(=O)[C@]12C | 0 | 0 | 8.8 | 0 | 0 | 33.2 | 21.7
O=C(Nc1ccc(Br)cc1)c1ccc(F)c(S(=O)(=O)NCc2cccs2)c1 | 20.4 | 0 | 9.3 | 0 | 0 | 25.2 | 15.8
Cc1ccc(NC(=S)NC(CO)C(O)c2ccc([N+](=O)[O-])cc2)cc1 (stereo not given) | 0 | 0 | 0 | 0 | 0 | - | -
O=C(Nc1cccc(F)c1)Nc1ccc2c(c1)OCO2 | 0 | 0 | 10 | 0 | 0 | 0 | 0
CCOc1ccc(NS(=O)(=O)c2cc(Cl)ccc2OC)cc1 | 0 | 0 | 12 | 0 | 0 | 0 | 0
COc1ccc(N)c2c1C(=O)c1ccccc1C2=O | 0 | 0 | 0 | 0 | 0 | - | -
CC(C)[C@H](NC(=O)[C@H](C)NC(=O)OC(C)(C)C)C(=O)N1CCC2CCN(Cc3ccccc3)CC21 (stereo not given in full) | 0 | 0 | 0 | 0 | 0 | - | -
O=C(Nc1cccc(Oc2ccccc2)c1)C1Cc2c(-c3ccccc3)ccnc2O1 (stereo not given) | 0 | 0 | 0 | 0 | 0 | - | -
CCN(CC)c1ccc(NC(=O)/C=C/c2cc(Br)ccc2OC)cc1 | 0 | 0 | 10 | 0 | 0 | 27 | 20
N#CC1=C2N=C(N)c3ccccc3N2C2=C(C(=O)CCC2)C1c1cccc(Cl)c1 (stereo not given) | 0 | 0 | 0 | 0 | 0 | - | -
COc1ccc(C)cc1NC(=O)NNC(=O)C(C)Oc1ccc([N+](=O)[O-])cc1 (stereo not given) | 0 | 0 | 9.0 | 0 | 0 | 0 | 9.0
C=CCn1c(=O)n2ncnc2c2c3c(sc21)CCCC3 | - | 0 | - | - | 0 | - | -
COc1ccc(CN(C)C(C#Cc2ccccc2)Cc2ccccc2)c(OC)c1 (stereo not given) | 0 | 0 | 0 | 0 | 0 | - | -
O=C(NC1CC1c1ccccc1)N1CCC(c2nc3ccc(Cl)cc3[nH]2)CC1 (stereo not given) | 0 | 0 | 0 | 0 | 0 | - | -
COc1ccc(-c2cc(C(=O)N(C3CCCCC3)C3CCCCC3)no2)cc1 | 0 | 0 | 0 | 0 | 0 | - | -
C[C@@H]1[C@@H](O)C[C@]2(C[C@@H](O)c3ccccc3O2)O[C@H]1c1ccccc1 | 0 | 0 | 0 | 0 | 0 | - | -
CN(C)c1ccc(C2C=C(c3ccc(Cl)cc3OC(F)F)Nc3ncnn32)cc1 (stereo not given) | 0 | 0 | 0 | 0 | 0 | - | -
COc1ccc(-c2cc(-c3nnc(SCC(=O)N4CCOCC4)n3N)[nH]n2)cc1 | 0 | 0 | 0 | 0 | 0 | - | -
CCN1C(=O)N[C@@H](CCc2ccccc2)[C@@H](C(=O)OC)[C@H]1C | 0 | 0 | 9.8 | 0 | 0 | 0 | 0
COC1=C[C@H](C(=O)NCCOC(C)=O)[C@H](C)[C@@H](c2ccccc2)CC1=O | 0 | 0 | 0 | 0 | 0 | - | -
COc1ccc(N2CCN(C(=O)CN(c3cccc(Br)c3)S(C)(=O)=O)CC2)cc1 | 0 | 0 | 14 | 0 | 0 | 0 | 0
